Experiments:
[1] = molecular target: Serine/threonine-protein kinase PLK3 (Homo sapiens) (UniProt Q9H4B4); details: at 1 µM
[2] = molecular target: T1, cAMP-dependent protein kinase catalytic subunit PRKX (Homo sapiens) (UniProt P51817); details: at 1 µM
T1 sequence (whole entry): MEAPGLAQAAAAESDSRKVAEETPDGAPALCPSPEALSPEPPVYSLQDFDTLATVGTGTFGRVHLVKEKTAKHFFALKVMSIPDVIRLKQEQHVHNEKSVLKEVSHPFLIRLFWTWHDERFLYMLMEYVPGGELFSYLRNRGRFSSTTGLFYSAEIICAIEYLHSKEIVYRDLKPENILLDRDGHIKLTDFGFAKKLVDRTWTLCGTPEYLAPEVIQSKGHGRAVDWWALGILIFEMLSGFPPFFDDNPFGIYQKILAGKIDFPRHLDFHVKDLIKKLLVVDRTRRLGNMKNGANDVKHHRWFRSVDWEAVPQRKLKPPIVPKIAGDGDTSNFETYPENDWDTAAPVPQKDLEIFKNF

[3] = molecular target: T1, cAMP-dependent protein kinase catalytic subunit PRKX (Homo sapiens); details: at 10 µM
[4] = molecular target: Protein-tyrosine kinase 2-beta (Homo sapiens) (UniProt Q14289); details: at 1 µM
[5] = molecular target: Protein-tyrosine kinase 2-beta (Homo sapiens) (UniProt Q14289); details: at 10 µM
[6] = molecular target: Receptor-interacting serine/threonine-protein kinase 2 (Homo sapiens) (UniProt O43353); details: at 1 µM
[7] = molecular target: Receptor-interacting serine/threonine-protein kinase 2 (Homo sapiens) (UniProt O43353); details: at 10 µM
[8] = molecular target: Rho-associated protein kinase 1 (Homo sapiens) (UniProt Q13464); details: at 10 µM
[9] = molecular target: Rho-associated protein kinase 2 (Homo sapiens) (UniProt O75116); details: at 1 µM
[10] = molecular target: Rho-associated protein kinase 2 (Homo sapiens) (UniProt O75116); details: at 10 µM
[11] = molecular target: Proto-oncogene tyrosine-protein kinase receptor Ret (Homo sapiens) (UniProt P07949); details: at 1 µM
[12] = molecular target: Proto-oncogene tyrosine-protein kinase receptor Ret (Homo sapiens) (UniProt P07949); details: at 10 µM
[13] = molecular target: Macrophage-stimulating protein receptor (Homo sapiens) (UniProt Q04912); details: at 1 µM
[14] = molecular target: Macrophage-stimulating protein receptor (Homo sapiens) (UniProt Q04912); details: at 10 µM
[15] = molecular target: Proto-oncogene tyrosine-protein kinase ROS (Homo sapiens) (UniProt P08922); details: at 1 µM
[16] = molecular target: T2, Tyrosine-protein kinase receptor TYRO3 (Homo sapiens) (UniProt Q06418); details: at 10 µM
T2 sequence (whole entry): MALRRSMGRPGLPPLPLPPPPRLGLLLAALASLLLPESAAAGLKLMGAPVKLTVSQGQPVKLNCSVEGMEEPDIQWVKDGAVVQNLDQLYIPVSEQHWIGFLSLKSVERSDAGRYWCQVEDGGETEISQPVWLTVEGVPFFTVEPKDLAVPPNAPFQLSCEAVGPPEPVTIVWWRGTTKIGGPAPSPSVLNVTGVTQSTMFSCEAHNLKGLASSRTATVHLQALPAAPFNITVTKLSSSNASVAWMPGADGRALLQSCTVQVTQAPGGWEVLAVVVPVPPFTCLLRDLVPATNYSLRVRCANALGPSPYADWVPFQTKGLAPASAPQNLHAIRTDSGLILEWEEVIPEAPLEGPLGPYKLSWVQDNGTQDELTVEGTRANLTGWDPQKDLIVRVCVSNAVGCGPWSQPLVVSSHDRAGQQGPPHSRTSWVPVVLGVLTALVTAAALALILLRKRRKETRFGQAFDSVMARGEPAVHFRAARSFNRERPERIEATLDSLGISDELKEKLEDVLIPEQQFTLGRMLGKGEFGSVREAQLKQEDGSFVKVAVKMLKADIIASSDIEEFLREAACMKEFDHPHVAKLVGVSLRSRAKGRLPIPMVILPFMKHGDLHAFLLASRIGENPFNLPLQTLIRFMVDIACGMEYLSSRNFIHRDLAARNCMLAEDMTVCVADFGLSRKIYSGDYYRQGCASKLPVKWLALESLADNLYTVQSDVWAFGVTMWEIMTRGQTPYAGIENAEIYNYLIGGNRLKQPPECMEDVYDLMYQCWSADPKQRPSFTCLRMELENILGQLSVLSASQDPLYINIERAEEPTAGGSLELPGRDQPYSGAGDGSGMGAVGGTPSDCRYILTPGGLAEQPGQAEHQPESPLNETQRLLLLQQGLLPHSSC

[17] = molecular target: Serine/threonine-protein kinase PLK3 (Homo sapiens) (UniProt Q9H4B4); details: at 10 µM
[18] = molecular target: Proto-oncogene tyrosine-protein kinase ROS (Homo sapiens) (UniProt P08922); details: at 10 µM
[19] = molecular target: T2, Tyrosine-protein kinase receptor TYRO3 (Homo sapiens); details: at 1 µM
[20] = molecular target: Rho-associated protein kinase 1 (Homo sapiens) (UniProt Q13464); details: at 1 µM

Chain of Serine/threonine-protein kinase PLK3 (Homo sapiens) (Q9H4B4 whole entry, looked up): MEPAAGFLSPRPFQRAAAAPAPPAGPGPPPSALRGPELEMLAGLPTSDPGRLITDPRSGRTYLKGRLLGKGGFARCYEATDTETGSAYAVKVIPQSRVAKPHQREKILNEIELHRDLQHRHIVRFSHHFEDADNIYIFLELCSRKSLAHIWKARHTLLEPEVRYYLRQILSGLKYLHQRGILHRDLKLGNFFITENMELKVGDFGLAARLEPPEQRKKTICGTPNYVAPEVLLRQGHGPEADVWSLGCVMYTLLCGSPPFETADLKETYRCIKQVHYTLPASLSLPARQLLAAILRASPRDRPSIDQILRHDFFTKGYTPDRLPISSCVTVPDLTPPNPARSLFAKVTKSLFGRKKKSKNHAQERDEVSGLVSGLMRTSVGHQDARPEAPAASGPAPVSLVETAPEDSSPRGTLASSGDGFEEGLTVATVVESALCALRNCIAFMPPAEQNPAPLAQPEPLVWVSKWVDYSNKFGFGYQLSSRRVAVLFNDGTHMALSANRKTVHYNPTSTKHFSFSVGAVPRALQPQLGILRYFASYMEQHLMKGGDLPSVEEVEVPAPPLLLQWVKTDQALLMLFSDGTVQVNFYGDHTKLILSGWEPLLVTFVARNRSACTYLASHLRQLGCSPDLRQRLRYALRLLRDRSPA
Chain of Protein-tyrosine kinase 2-beta (Homo sapiens) (Q14289 whole entry, looked up): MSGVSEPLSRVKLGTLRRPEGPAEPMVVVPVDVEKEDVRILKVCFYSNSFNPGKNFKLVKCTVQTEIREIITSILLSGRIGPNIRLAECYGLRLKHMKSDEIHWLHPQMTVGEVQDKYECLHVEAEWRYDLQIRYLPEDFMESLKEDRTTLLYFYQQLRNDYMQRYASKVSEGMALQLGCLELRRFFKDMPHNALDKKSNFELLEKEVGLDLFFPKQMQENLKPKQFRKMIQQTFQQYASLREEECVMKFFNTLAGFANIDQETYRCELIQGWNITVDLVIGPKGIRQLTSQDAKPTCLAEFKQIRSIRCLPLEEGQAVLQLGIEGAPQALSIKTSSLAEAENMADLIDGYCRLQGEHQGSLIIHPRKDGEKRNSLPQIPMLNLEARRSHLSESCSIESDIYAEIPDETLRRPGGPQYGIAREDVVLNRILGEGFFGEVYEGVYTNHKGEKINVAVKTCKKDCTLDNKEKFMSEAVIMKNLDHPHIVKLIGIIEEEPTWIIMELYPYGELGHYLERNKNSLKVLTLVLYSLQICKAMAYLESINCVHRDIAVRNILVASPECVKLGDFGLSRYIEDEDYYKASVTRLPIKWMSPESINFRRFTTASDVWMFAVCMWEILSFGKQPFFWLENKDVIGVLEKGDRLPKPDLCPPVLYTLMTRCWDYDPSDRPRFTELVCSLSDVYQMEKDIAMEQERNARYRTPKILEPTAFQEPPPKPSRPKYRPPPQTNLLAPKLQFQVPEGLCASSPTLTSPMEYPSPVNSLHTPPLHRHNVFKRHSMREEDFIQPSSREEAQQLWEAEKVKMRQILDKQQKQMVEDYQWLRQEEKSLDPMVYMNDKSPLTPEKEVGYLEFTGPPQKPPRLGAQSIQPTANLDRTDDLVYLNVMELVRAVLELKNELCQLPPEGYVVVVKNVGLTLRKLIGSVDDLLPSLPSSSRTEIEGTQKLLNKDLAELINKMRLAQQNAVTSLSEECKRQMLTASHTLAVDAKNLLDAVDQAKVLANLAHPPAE
Chain of Macrophage-stimulating protein receptor (Homo sapiens) (Q04912 25-304 limits assumed): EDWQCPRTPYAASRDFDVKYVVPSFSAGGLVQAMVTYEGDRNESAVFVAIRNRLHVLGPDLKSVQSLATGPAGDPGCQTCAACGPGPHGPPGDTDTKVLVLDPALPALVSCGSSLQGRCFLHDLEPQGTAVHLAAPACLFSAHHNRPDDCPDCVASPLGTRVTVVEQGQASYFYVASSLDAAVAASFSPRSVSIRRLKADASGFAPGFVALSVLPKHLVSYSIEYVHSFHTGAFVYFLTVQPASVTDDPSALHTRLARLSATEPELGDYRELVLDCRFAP
Chain of Macrophage-stimulating protein receptor (Homo sapiens) (Q04912 310-1400 limits assumed): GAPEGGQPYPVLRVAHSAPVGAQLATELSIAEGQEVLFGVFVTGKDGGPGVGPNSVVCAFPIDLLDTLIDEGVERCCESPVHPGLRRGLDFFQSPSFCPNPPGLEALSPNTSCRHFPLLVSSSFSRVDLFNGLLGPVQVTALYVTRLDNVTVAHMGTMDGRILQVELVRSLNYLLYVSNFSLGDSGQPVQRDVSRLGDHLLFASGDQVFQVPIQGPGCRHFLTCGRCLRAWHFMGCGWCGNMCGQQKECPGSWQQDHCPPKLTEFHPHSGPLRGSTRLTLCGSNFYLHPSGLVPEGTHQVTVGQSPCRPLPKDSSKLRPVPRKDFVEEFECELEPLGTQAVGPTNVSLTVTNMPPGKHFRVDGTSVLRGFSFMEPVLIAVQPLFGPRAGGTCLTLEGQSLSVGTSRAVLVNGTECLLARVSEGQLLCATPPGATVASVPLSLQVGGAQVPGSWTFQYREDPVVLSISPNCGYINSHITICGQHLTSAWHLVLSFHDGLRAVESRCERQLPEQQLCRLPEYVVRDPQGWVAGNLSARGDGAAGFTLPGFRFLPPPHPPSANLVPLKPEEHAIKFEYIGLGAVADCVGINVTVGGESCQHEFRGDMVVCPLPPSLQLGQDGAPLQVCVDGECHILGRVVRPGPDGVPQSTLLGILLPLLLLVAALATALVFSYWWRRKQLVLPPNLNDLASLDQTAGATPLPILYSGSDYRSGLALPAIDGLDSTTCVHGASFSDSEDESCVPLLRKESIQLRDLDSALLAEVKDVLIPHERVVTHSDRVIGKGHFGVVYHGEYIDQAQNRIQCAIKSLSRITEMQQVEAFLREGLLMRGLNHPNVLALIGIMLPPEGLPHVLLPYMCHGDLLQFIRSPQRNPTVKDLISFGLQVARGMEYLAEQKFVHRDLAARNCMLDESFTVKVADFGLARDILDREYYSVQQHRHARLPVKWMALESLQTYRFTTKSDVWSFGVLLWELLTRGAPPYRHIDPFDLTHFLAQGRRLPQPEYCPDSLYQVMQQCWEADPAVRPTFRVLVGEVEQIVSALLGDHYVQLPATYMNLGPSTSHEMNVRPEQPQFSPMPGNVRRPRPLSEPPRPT
Chain of Rho-associated protein kinase 1 (Homo sapiens) (Q13464 2-1354 limits assumed): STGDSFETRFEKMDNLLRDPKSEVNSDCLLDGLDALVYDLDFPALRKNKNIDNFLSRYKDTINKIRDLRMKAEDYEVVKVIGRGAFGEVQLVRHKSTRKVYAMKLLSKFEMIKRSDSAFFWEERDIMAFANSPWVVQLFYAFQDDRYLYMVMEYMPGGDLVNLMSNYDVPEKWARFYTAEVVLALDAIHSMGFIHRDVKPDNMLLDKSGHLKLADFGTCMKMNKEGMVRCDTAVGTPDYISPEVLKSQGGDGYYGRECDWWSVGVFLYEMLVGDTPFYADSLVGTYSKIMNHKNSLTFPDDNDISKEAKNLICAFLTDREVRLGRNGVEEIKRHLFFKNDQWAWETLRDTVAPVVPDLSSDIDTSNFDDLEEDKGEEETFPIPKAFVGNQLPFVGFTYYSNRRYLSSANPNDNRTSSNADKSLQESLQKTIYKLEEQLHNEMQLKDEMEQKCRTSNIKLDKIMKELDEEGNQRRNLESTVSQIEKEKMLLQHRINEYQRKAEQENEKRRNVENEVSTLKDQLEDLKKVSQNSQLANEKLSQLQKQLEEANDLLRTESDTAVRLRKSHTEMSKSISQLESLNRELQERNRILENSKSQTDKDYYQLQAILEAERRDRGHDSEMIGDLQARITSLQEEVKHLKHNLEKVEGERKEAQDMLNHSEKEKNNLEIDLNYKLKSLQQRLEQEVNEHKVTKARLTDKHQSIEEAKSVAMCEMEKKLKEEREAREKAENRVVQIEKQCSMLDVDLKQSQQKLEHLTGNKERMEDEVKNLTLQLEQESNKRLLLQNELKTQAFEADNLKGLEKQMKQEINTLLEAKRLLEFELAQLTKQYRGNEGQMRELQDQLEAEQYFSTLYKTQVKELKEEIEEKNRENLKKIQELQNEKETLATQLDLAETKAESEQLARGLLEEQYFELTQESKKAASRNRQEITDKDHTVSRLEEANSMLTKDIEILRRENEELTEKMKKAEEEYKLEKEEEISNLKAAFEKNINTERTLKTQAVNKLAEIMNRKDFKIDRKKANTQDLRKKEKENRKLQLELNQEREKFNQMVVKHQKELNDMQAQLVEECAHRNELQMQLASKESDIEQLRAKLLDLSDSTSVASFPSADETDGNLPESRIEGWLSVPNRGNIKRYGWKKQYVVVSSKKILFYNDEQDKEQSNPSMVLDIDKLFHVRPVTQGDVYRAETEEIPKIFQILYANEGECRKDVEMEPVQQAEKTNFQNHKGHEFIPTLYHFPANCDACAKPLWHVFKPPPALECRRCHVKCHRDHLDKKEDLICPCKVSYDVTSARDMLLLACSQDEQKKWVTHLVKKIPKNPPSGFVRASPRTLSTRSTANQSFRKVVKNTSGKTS
Chain of Receptor-interacting serine/threonine-protein kinase 2 (Homo sapiens) (O43353 whole entry): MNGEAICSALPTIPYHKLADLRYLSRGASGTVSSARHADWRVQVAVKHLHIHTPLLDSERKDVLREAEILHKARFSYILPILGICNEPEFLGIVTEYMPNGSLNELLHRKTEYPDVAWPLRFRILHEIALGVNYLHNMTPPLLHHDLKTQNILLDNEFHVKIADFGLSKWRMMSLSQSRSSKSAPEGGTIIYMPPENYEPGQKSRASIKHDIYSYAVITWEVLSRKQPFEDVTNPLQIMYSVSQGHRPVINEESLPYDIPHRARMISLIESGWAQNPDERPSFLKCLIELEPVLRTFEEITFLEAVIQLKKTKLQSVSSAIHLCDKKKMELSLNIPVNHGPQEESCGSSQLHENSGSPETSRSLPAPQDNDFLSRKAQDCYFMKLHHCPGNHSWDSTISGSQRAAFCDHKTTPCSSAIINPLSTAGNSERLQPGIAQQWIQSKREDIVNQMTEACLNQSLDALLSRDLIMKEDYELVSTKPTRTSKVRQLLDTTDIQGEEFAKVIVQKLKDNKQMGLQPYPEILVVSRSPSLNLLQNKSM

Row | SMILES | residual activity [1] | residual activity [2] [%] | residual activity [3] [%] | residual activity [4] [%] | residual activity [5] [%] | residual activity [6] [%] | residual activity [7] [%] | residual activity [8] [%] | residual activity [9] [%] | residual activity [10] [%] | residual activity [11] [%] | residual activity [12] [%] | residual activity [13] [%] | residual activity [14] [%] | residual activity [15] [%] | residual activity [16] [%] | residual activity [17] [%] | residual activity [18] [%] | residual activity [19] [%] | residual activity [20] [%]
1 | CCN(CC)C(=O)c1ccc(Nc2nc(OCC3CCCCC3)c3nc[nH]c3n2)cc1 | 101% (inactive) | 101 | 23 | 22 | 0 | 74 | 41 | 23 | 33 | 4 | 3 | 0 | 72 | 42 | 95 | 53 | – | – | – | –
2 | c1ccc2c(-c3ccncc3)c[nH]c2c1 | 91% (inactive) | 48 | 16 | – | 93 | 87 | 59 | 78 | 37 | 6 | 103 | 101 | 96 | 65 | 88 | 97 | 94 | 92 | 91 | –
3 | N#Cc1cnc2cnc(NCc3cccnc3)cc2c1Nc1ccc(F)c(Cl)c1 | – | 95 | 87 | 66 | 45 | 100 | 96 | 19 | 2 | 3 | 88 | 62 | 100 | 88 | 67 | – | 96 | 52 | – | 37
4 | O=C1c2ccccc2-[n+]2ccc3c([nH]c4ccccc43)c21 | 98% (inactive) | 92 | 53 | 101 | 97 | 90 | 88 | 115 | 89 | 86 | 89 | 75 | 77 | 70 | 89 | 107 | 91 | 88 | 104 | 126
5 | O=C(O)c1ccc2c3c1cccc3c(=O)n1c3ccccc3nc21 | 106% (inactive) | 84 | 68 | 88 | 42 | 96 | 82 | 80 | 119 | 107 | 97 | 61 | 106 | 109 | 109 | 88 | 98 | 101 | 98 | 113
6 | O=C1Nc2ccc(Br)cc2/C1=C\c1cc2c([nH]1)CCCC2 | – | 113 | 102 | 75 | 49 | – | – | 116 | 101 | 82 | 74 | 69 | 116 | 84 | – | – | – | 80 | – | 119
7 | CN(C)CCCn1cc(C2=C(c3c[nH]c4ccccc34)C(=O)NC2=O)c2ccccc21 | 101% (inactive) | 103 | 38 | 115 | 42 | 90 | 77 | 89 | 119 | 88 | – | 64 | 102 | 87 | 108 | 76 | 104 | – | – | 83
8 | Cn1nc2c3c(cccc31)C(=O)c1ccccc1-2 | 100% (inactive) | 72 | 86 | 106 | 76 | 89 | 89 | 97 | 104 | 89 | 93 | 63 | – | – | 97 | 97 | 90 | 88 | 96 | –
9 | COc1cccc(-c2cc(=O)c3ccccc3o2)c1N | 111% (inactive) | 90 | 33 | 106 | 112 | 92 | 106 | 100 | 97 | 96 | 114 | 83 | 93 | 97 | 106 | 122 | – | 97 | 78 | 117
10 | COc1ccc(C(=O)Nc2sc3c(c2C(N)=O)CCCC3)cc1OC | 90% (inactive) | 80 | 95 | 121 | 89 | 79 | 71 | 119 | 96 | 80 | 93 | 113 | 99 | 73 | 96 | 96 | 91 | 97 | 86 | 101
11 | COc1cc2ncc(-c3ccccc3)nc2cc1OC | 95% (inactive) | 88 | 76 | – | 76 | – | 58 | – | – | – | 94 | 92 | 98 | 92 | – | 98 | 93 | – | 96 | –
12 | Cc1cccc(-c2[nH]c(C(C)(C)C)nc2-c2ccc3c(c2)OCO3)n1 | 98% (inactive) | – | – | – | 103 | 59 | 21 | – | 103 | 82 | 98 | 107 | – | – | 91 | – | 88 | 94 | 97 | –
13 | Cc1cc(Nc2nc(-c3ccccc3)nc3ccccc23)n[nH]1 | – | 81 | 38 | 20 | 4 | – | 63 | 94 | – | 98 | 2 | 0 | 79 | 54 | – | 53 | – | 40 | 98 | 120
14 | N#CC(C#N)=C(N)/C(C#N)=C/c1ccc(O)cc1 | 79% (inactive) | 99 | 100 | 129 | 94 | – | 64 | – | – | – | – | – | – | 100 | 95 | – | 27 | 92 | – | –
15 | CC(C)n1cnc2c(NCc3ccccc3)nc(NCCCO)nc21 | 98% (inactive) | 130 | 88 | 102 | 83 | 69 | 51 | 100 | 94 | 90 | 96 | 92 | 88 | 92 | 96 | 101 | 95 | 93 | 105 | 109
16 | COc1cc2ncnc(Nc3ccc(NC(=O)c4ccccc4)cc3)c2cc1OC | 102% (inactive) | – | 91 | 134 | 75 | 110 | 77 | – | – | 82 | 56 | 12 | 87 | 74 | 109 | 76 | 97 | 102 | 94 | –
17 | COc1ccc(OC)c2c(=S)c3ccccc3[nH]c12 | 99% (inactive) | 83 | 83 | 79 | 105 | 85 | 80 | 102 | 86 | 95 | 110 | 96 | 69 | 82 | 99 | 93 | 95 | 92 | 108 | 122
18 | c1ccc(-c2n[nH]c3c2oc2ccccc23)cc1 | 100% (inactive) | 88 | 94 | – | – | 97 | 64 | 126 | 97 | 75 | 74 | 47 | 58 | 73 | 97 | 62 | 90 | 93 | 79 | 114
19 | Cc1cc2ncc(-c3ccccc3)nc2cc1C | 87% (inactive) | 108 | 97 | 126 | 101 | 108 | 82 | – | 100 | 94 | 96 | 104 | 92 | 79 | 101 | – | 92 | 100 | – | –
20 | Oc1ccc(-c2nc(-c3ccc(F)cc3)c(-c3ccncc3)[nH]2)cc1 | 109% (inactive) | – | – | 111 | 86 | 24 | 14 | 100 | 95 | 36 | 101 | 47 | 84 | 68 | 115 | 81 | 90 | 104 | 103 | 117
21 | CC#CC(=O)Nc1cc2c(Nc3ccc(F)c(Cl)c3)ncnc2cn1 | 96% (inactive) | 100 | 93 | 120 | – | 82 | 60 | 116 | 92 | 77 | 100 | 104 | 101 | 76 | 94 | 82 | 82 | 92 | 85 | 99
22 | CO[C@@H]1[C@H](N(C)C(=O)c2ccccc2)C[C@H]2O[C@]1(C)n1c3ccccc3c3c4c(c5c6ccccc6n2c5c31)C(=O)NC4 | 95% (inactive) | 24 | 12 | 16 | 10 | 88 | 70 | 115 | 79 | 57 | 8 | 5 | 47 | 56 | 63 | 84 | 92 | 50 | – | 110
23 | N#CCCc1ccc2c(c1)-c1[nH]c3ccc([N+](=O)[O-])cc3c1CC(=O)N2 | 100% (inactive) | 72 | 25 | 19 | 9 | 18 | 10 | 24 | 8 | 7 | 80 | 49 | – | – | – | 59 | 82 | – | 75 | 52
24 | COc1cc2ncnc(N3CCN(C(=O)Nc4ccc(Oc5ccccc5)cc4)CC3)c2cc1OC | 90% (inactive) | 77 | 113 | 122 | 104 | 84 | 70 | – | 98 | 87 | 101 | 82 | 74 | 20 | 81 | 95 | 92 | 86 | 97 | 124
